ELG1 genotoxic = genotoxicity induction in ELG1-luciferase HEK293T cells; HEK293T ELG1-luciferase reporter, luminescence, 16 h; Potency, µM (doses to about 46 µM), for inactives: top-dose activity change, positive = activation, hits mostly activators; actives 1.3% (n = 330,000); also: % of control where 0% means no effect; nearly all actives have a fitted effect of over 60% in size
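16 hr compound incubation (37 °C, 5% CO2) of HEK293T cells carrying luciferase-tagged ELG1; luciferase then measured by ONE-Glo luminescence after 30 min at RT.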
SW480 rereplic = induces DNA re-replication in SW480 colon adenocarcinoma cells. SW480 DNA re-replication, Hoechst DNA content imaging, 48 h. actives 1.8% (n = 340,000). Potency, µM (titrated, usually from 46.1 µM), for inactives: at the highest dose re-replication activation, hits mostly activators; also: % of control where 0% means no effect; nearly all actives have a fitted effect of over 55% in size
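Per well, 250 cells were exposed to pinned compound for 48 hr. Nuclear DNA was visualised with Hoechst (40 min, 37 C) and total object intensity recorded by fluorescence scanning.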
A-T KAP1 phos = candidate therapy for ataxia-telangiectasia | F2112 A-T fibroblasts, KAP-1 phosphorylation AlphaLISA; neocarzinostatin DNA damage 30 min before lysis | Potency, µM (highest dose often 57.5 µM), for inactives: top-dose activation, hits mostly activators | actives 0.19% (n = 320,000) | AID 485349; also: % of control where 0% means no effect; nearly all actives have a fitted effect of over 45% in size
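hTERT-immortalized A-T patient fibroblasts (F2112), 500 cells/well in OPTI-MEM, 1% FBS, got compounds for 60 min, then NCS for 30 min at 37C. Lysates were then assayed for phospho-KAP-1 by AlphaLISA (anti-pKAP1 donor, anti-KAP1 acceptor beads), 6 hr at 25C.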
ELG1 DNA repair = blocks ELG1-dependent DNA repair in HEK293T cells; HEK293T ELG1-luciferase reporter, luminescence, 16 h; DNA damage induced by 5-fluorouridine; Potency, µM (doses to about 46.1 µM), inactives show at the top dose activity change, negative = inhibition, hits mostly inhibitors; actives 2.3% (n = 330,000); also: % is scaled to controls: 0 for no effect and ±100 for the full control effect; nearly all actives have a fitted effect of over 55% in size
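Cells (2,000 per well) received 5-fluorouridine plus test compound or DMSO and were incubated 16 hr at 37 °C, 5% CO2. Luciferase activity was read by luminescence 30 min after ONE-Glo addition; signal suppression marked inhibition of damage-induced ELG1 function.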
p53 reactivation = restores transcriptional activity of mutant p53; actives 0.063% (n = 320,000); AID 504706; H1299 p53-A138V BP100-luciferase reporter, luminescence, 24 h; Potency, µM (highest dose often 92.2 µM), inactives show top-dose activity change, positive = activation, hits mostly activators; also: % of control where 0% means no effect; nearly all actives have a fitted effect of over 45% in size
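H1299 (p53-null), stable ts p53-A138V + BP100-Luc; 1000 cells/well, Opti-MEM/10% FBS; cpd 4 pt, 1:5; 24 h, 37 deg C, 5% CO2; detection reagent 10 min RT; luminescence.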
MCF10A rerep = DNA re-replication induction in MCF 10a cells | actives 2.9% (n = 350,000) | Potency, µM (series often up to 46.1 µM), for inactives: at the highest dose activity, positive = re-replication, most hits filed as activators | MCF 10A DNA re-replication, Hoechst nuclear intensity, 48 h; also: % of control where 0% means no effect; nearly all actives have a fitted effect of over 50% in size
ELG1 FLuc counter = luciferase inhibition in cell-free luciferin readout for ELG1 hits. shares compounds with ELG1 DNA repair. cell-free firefly luciferase luminescence counter-screen, ViewLux. Potency, µM (titrated, usually from 46.1 µM), inactives show at the highest dose activity change, negative = inhibition, usual class: inhibitors. actives 3% (n = 350). AID 624247; also: % is scaled to controls: 0 for no effect and ±100 for the full control effect
ELG1 Luc conf = inhibits ELG1-dependent DNA repair in HEK293T cells, confirmed | shares compounds with ELG1 DNA repair | Potency, µM (top dose mostly 46.1 µM), for the others: at the highest dose activity change, negative = inhibition, hits mostly inhibitors | HEK293T ELG1-luciferase levels, luminescence; cells co-treated with 5-fluorouridine | actives 68% (n = 670) | AID 624248; also: % is scaled to controls: 0 for no effect and ±100 for the full control effect; nearly all actives have a fitted effect of over 55% in size
Target sequence (Q96QE3 whole entry, looked up): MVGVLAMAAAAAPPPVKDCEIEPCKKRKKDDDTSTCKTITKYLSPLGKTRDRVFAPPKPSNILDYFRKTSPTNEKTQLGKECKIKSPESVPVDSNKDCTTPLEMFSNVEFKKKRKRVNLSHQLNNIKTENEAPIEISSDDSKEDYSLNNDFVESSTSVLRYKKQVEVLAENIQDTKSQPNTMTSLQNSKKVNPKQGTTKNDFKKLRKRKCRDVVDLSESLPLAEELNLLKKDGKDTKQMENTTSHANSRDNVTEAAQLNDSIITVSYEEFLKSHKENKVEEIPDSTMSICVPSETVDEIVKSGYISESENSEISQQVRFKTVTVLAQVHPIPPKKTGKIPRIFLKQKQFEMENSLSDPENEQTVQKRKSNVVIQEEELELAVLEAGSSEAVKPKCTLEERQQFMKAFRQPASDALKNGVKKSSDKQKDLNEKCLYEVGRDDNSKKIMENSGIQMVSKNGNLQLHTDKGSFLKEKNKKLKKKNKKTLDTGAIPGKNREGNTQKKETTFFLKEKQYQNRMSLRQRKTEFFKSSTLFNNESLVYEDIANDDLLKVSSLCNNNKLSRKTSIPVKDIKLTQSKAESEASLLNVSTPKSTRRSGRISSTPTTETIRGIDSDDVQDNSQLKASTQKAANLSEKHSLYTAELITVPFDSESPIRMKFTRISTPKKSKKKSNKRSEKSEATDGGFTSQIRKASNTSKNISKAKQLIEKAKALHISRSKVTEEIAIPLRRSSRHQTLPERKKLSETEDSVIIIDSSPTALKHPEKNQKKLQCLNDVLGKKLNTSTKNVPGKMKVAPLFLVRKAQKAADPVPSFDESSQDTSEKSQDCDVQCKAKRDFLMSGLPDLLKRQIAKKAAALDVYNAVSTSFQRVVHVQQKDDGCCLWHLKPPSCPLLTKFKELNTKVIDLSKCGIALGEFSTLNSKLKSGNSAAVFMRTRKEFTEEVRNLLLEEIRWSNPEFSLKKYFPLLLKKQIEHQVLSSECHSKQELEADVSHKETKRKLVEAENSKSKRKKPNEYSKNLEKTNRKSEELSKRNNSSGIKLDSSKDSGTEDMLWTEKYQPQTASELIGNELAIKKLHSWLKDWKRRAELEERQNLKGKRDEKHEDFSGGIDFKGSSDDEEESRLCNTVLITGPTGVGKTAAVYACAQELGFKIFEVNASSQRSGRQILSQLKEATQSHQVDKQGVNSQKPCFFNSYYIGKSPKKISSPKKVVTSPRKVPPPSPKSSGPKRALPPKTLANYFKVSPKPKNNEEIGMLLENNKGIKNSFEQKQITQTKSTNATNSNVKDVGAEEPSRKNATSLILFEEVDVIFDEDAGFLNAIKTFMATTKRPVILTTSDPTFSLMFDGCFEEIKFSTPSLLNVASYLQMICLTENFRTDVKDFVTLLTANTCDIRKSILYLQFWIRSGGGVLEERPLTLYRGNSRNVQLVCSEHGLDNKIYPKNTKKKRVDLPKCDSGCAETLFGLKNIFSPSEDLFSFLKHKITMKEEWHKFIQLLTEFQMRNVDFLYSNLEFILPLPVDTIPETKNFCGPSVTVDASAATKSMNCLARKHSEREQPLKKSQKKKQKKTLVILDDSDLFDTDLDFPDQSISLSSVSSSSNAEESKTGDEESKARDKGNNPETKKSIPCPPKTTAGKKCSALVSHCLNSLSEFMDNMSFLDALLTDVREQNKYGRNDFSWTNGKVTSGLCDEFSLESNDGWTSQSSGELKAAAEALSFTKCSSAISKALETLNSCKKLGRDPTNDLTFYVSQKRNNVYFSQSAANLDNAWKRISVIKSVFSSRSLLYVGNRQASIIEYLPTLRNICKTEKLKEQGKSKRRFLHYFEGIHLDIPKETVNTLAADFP
ELG1 MMS Luc = MMS-stimulated human ELG1 repair inhibition, confirmed. actives 53% (n = 670). shares compounds with ELG1 DNA repair. Potency, µM (titrated, usually from 46.1 µM), without a hit: at the top dose activity change, negative = inhibition, actives largely listed as inhibitors. HEK293T luciferase-tagged ELG1 level, MMS stimulated; also: % is scaled to controls: 0 for no effect and ±100 for the full control effect; nearly all actives have a fitted effect of over 60% in size
ELG1 5-FU = confirmation of ELG1 repair inhibitors: viability with 5FU; 670 tested, under 10 active; cell viability with 5-FU, ELG1-dependent repair; Potency, µM (titrated, usually from 46.1 µM), inactives show at the top dose activity change, negative = viability loss, most hits filed as cytotoxic; shares compounds with ELG1 DNA repair;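 also: ELG1-luc HEK293T cells cotreated with 5-fluorouridine at 10 µM final; viability measured 16 h after compound addition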
ELG1 MMS viab = confirmation of ELG1 repair inhibitors: viability with MMS; shares compounds with ELG1 DNA repair; Potency, µM (top dose mostly 46.1 µM), without a hit: at the highest dose activity change, negative = viability loss, hits mostly cytotoxic; Cell viability with MMS, ELG1-dependent DNA repair; actives 33% (n = 670); AID 624251;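 also: ELG1-luc HEK293T cells co-treated with 10 µM MMS; viability read 16 h after compound addition; % is scaled to controls: 0 for no effect and ±100 for the full control effect; nearly all actives have a fitted effect of over 60% in size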
Cell viab unstim = counter-screen for ELG1 repair inhibitors: unstimulated cell viability | shares compounds with ELG1 DNA repair | cell viability counter-screen, unstimulated, luminescence | Potency, µM (doses to about 45.9 µM), without a hit: at the top dose activity change, negative = loss of viability, usual class: cytotoxic | actives 8% (n = 900) | AID 624252;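 also: compound exposure lasted 16 hours before reading; % is scaled to controls: 0 for no effect and ±100 for the full control effect; nearly all actives have a fitted effect of over 55% in size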
FLuc biochem = firefly luciferase inhibition counter-screen | purified firefly luciferase, luminescence counter-screen | actives 10% (n = 350) | Potency, µM (highest dose often 57.5 µM), inactives show at the highest dose activity, negative = inhibition, hits mostly inhibitors | shares compounds with ELG1 DNA repair; also: % is scaled to controls: 0 for no effect and ±100 for the full control effect
Active calls of the source: *; ? = inconclusive; · = no result shown; [ ] = remark or other dose. Most compounds without a hit are left out; they make up all but 7.1% or so of the library. Calls follow the shape of the dose curve; as a rule, active = well fitted curve in the direction sought with a large enough effect; inconclusive = small, poorly fitted or top-dose-only effect, or another doubt; inactive = no such curve, though single readings can be large; an effect the other way counts as inactive or inconclusive. Potency is read from the fitted curve at half-maximal effect.

SMILES	ELG1 genotoxic	SW480 rereplic	A-T KAP1 phos	ELG1 DNA repair	p53 reactivation	MCF10A rerep	ELG1 FLuc counter	ELG1 Luc conf	ELG1 MMS Luc	ELG1 5-FU	ELG1 MMS viab	Cell viab unstim	FLuc biochem
O=C(Nc1cc(Br)ccc1O)c1cnn2c(C(F)F)cc(C3CC3)nc12	-6%	18%	7%	2.3µM*	6%	?	·	1µM*	15%	?	-3%	?	·
Cc1cc(C)n(-c2ccccc2[N+](=O)[O-])n1	2%	7%	4%	?	0%	4%	·	·	·	·	·	·	·
CCc1cccc(N=c2c([N+](=O)[O-])nn(-c3ccc4c(c3)OCCO4)n2O)c1	3%	3%	-12%	-6%	?	0%	·	·	·	·	·	·	·
O=C(O)c1cccc(Nc2nc(N3CCOCC3)nc(N3CCOCC3)n2)c1	-6%	0%	-3%	-1%	-10%	-4%	21%	0%	23%	-1%	-4%	-7%	-9%
COC(=O)Nc1nc2ccc(C(=O)c3cccs3)cc2[nH]1	·	0.24µM*	·	·	·	0.21µM*	·	·	·	·	·	-10%	·
CCN1CCN(c2cc3c(cc2F)c(=O)c(S(=O)(=O)c2ccccc2)cn3C)CC1	0%	-2%	-8%	6%	7%	3%	·	·	·	·	·	·	·
Cc1cccc(C)c1NC(=O)CN(C)C(=O)[C@H](C)NC(=O)c1ccco1	0%	0%	0%	29%	-9%	2%	·	·	·	·	·	·	·
O=C1c2cccc(OCc3ccc(F)cc3)c2CCN1Cc1ccc(F)cc1	0%	8%	1%	4.1µM*	-3%	21µM*	·	13µM*	3.5µM*	-5%	3.1µM*	?	·
Cc1cccn2cc(-c3ccccc3)nc12	?	-5%	5%	?	?	-6%	·	·	·	·	·	·	·
CCCCn1c(N)c(-c2nc3ccccc3o2)c2c([N+](=O)[O-])nn(CC)c(=O)c21	7%	-9%	0%	2.1µM*	3%	0%	·	1µM*	16%	?	-1%	-6%	·
CCOc1ccc(NC(=O)CSC2=NCCN2)cc1	2%	-2%	9%	-5%	18%	8%	·	·	·	·	·	·	·
COc1cc(NC(=O)C2CCC(CNc3c(N4CCCCC4)c(=O)c3=O)CC2)cc(OC)c1 (stereo not given)	10%	-7%	10%	?	-4%	3%	-9%	11µM*	-8%	?	-16%	?	-6%
Cc1nn(C)c(Cl)c1CN1CCCC(CCC(=O)NCc2ccccc2F)C1 (stereo not given)	-7%	-7%	3%	-4%	2%	-3%	·	·	·	·	·	·	·
O=C(NCCc1ccccn1)c1nc(Cn2cc(Br)cn2)no1	0%	-1%	8%	3%	-4%	-3%	·	·	·	·	·	·	·
O=C1CN(S(=O)(=O)c2ccc(Cl)cc2)c2ccccc2N1	4%	-3%	0%	-6%	·	-1%	·	·	·	·	·	·	·
COc1ccc2c(c1)c(C(C)=O)c(C)n2-c1ccc(C(C)=O)cc1	-21%	1%	5%	?	-4%	0%	·	·	·	·	·	·	·
COc1ccc(Cn2ccnc2SCC(=O)Nc2nnc(C)s2)cc1	1%	-8%	2%	-1%	-11%	-1%	·	·	·	·	·	·	·
COc1cc(C(=S)N2CCCC2)cc(OC)c1OS(=O)(=O)c1ccc(NC(C)=O)cc1	-2%	-8%	-4%	-26%	-10%	3%	·	·	·	·	·	·	·
CC(C)Nc1ncnc2ccc(Br)cc12	-12%	?	-2%	2.3µM*	-11%	28%	·	3.5µM*	7.9µM*	-5%	10µM*	?	·
CC1(C)Cc2c(c(N3CCOCC3)nc3sc4c(NCc5ccco5)nnnc4c23)CS1	-10%	0%[9.22 µM]	-2%	4.1µM*	-6%	-25%	3%	4.5µM*	-2%	?	?	-2%	0%
CN(C)c1ccc(C=Nc2ccccc2)cc1	-1%	-8%	4%	?	4%	1%	·	·	·	·	·	·	·
O=C(CN1C(=O)c2ccccc2C1=O)Oc1ccc(F)cc1	-3%	·	11%	-14%	-5%	·	·	·	·	·	·	·	·
CCN(CC(=O)Nc1c(C(=O)OC)[nH]c2ccc(C)cc12)c1ccc2c(c1)OCO2	-11%	13%	-17%	4.6µM*	-1%	?	·	7.1µM*	?	?	-1%	?	·

Screening data deposited in PubChem by National Center for Advancing Translational Sciences (NCATS).
